Our source for the growth values is PubChem BioAssay (NCI).

Compounds without any hit were thinned out: in the full panel of roughly 83,000, 20% have a hit.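 Step 1: grow cells in 96-well plates. Step 2: add test compound at a single concentration. Step 3: incubate 48 h. Step 4: record percent growth.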 Values without a mark were called inactive. Calls of active or inactive are those of the source. Rule for the calls: active = growth percent below 10; inactive = the rest.

Holding throughout (experiment): NCI-60 one-dose screen, 48 h (100 = growth as untreated, 0 = no growth, -100 = all killed)
The test system of one assay is T-47D breast. Particulars: 10 µM unless noted.
A further assay relates to BT-549 breast. As to conditions: 10 µM unless noted.
The next assay has as its system MDA-MB-435 melanoma. Particulars: 10 µM unless noted.
The next assay relates to SW-620 colon. As to conditions: 10 µM unless noted.
In a further assay the test system is MCF7 breast. Particulars: 10 µM unless noted.
The test system of another assay is HCT-116 colon. Particulars: 10 µM unless noted.
The next assay deals with HCC-2998 colon. As to conditions: 10 µM.
Another assay deals with KM12 colon. Particulars: 10 µM unless noted.

Regarding `COc1cnc2c(c1)C(=O)c1c-2n(CCCN2CCOCC2)c(=O)c2cc(Cl)ccc12`, the growth was 10% in the assay with T-47D breast; 43.6% in the assay on BT-549 breast; 47.5% in the assay on MDA-MB-435 melanoma; 21.3% in the assay with SW-620 colon; 10.4% in the assay with MCF7 breast; 8.51% (active) in the assay on HCT-116 colon. Also, the growth is 53.6% in the assay with HCC-2998 colon and 32.7% in the assay on KM12 colon.
`CCN(CC)CCOc1ccc(/C(=C(\C)c2ccc(Cl)cc2)c2ccc(Cl)cc2)cc1`: the growth with T-47D breast is 55.2%; with BT-549 breast, 85.2%; in the assay on MDA-MB-435 melanoma, 87.1%; in the assay on SW-620 colon it was 30.8%; in the assay with MCF7 breast, 34.8%; in the assay with HCT-116 colon, 47%. The figures for the growth in the assay on HCC-2998 colon and in the assay on KM12 colon were 93.6% and 40.3%, respectively.
Regarding `O=C(Nc1cnn2ccc(N3CCC[C@@H]3c3cc(F)ccc3F)nc12)N1CC[C@H](O)C1`, the growth with T-47D breast is 78.3%; in the assay with BT-549 breast, 90.5%; in the assay with MDA-MB-435 melanoma, 93%; in the assay on SW-620 colon, 106%; with MCF7 breast, 99.7%; in the assay with HCT-116 colon, 83.1%. Moreover, the growth with KM12 colon is 26.7%.
As to `Nc1cc(C(F)(F)F)c(-c2cc(N3CCOCC3)nc(N3CCOCC3)n2)cn1`, the growth was -42.9% (active) with T-47D breast; -2.66% (active) in the assay with BT-549 breast; -62.3% (active) in the assay on MDA-MB-435 melanoma; 0.981% (active) in the assay on SW-620 colon; -7.62% (active) in the assay on MCF7 breast; -25.4% (active) with HCT-116 colon. Moreover, the growth was -52.9% (active) with HCC-2998 colon and -1.19% (active) in the assay on KM12 colon.
In the case of `CN(c1ncccc1CNc1nc(Nc2ccc3c(c2)CC(=O)N3)ncc1C(F)(F)F)S(C)(=O)=O`, the growth with T-47D breast is -2.8% (active); with BT-549 breast, -10.5% (active); with MDA-MB-435 melanoma, -9.58% (active); in the assay with SW-620 colon it was 0.466% (active); with MCF7 breast, 2.39% (active); with HCT-116 colon, 1.07% (active). Besides, the growth was -13.5% (active) with HCC-2998 colon and 1.83% (active) in the assay with KM12 colon.
`Cc1ccc(NC(=O)c2ccc(CN3CCN(C)CC3)cc2)cc1Nc1nc(-c2cccnc2)cs1`: the growth in the assay on T-47D breast was -9.37% (active); with BT-549 breast, 41.2%; with MDA-MB-435 melanoma, 45.4%; with SW-620 colon, 42.1%; in the assay on MCF7 breast, 28.5%; with HCT-116 colon, 18.1%. Besides, the growth in the assay on HCC-2998 colon is 68.3%; in the assay with KM12 colon, 51.7%.
For the molecule `COc1cc2c(cc1O)c(=O)n(CCN(C)C)c1c3cc4c(cc3ncc21)OCO4`, the growth in the assay with T-47D breast is 4.79% (active); in the assay on BT-549 breast, -15.5% (active); with MDA-MB-435 melanoma it was -59.7% (active); in the assay with SW-620 colon, 1.96% (active); in the assay on MCF7 breast, 2.14% (active); in the assay with HCT-116 colon it was 2.63% (active). The results for the growth in the assay on HCC-2998 colon and with KM12 colon were -38.6% (active) and -11.6% (active), respectively.
Turning to `CCOC(=O)c1sc(NC(=O)COc2ccc(/C=C3\Cc4ccc(Cl)cc4C3=O)cc2)nc1C`, the growth in the assay on T-47D breast is 92.9%; with BT-549 breast, 94.5%; in the assay with MDA-MB-435 melanoma it was 105%; in the assay on SW-620 colon, 123%; in the assay with MCF7 breast, 96.1%; in the assay with HCT-116 colon, 92.9%. For the same molecule, in the assay on KM12 colon, the growth was 112%.
Regarding `CC(=O)O[C@]1(C)C[C@H](O)[C@]2(O)C=CO[C@H](O[C@@H]3O[C@H](CO)[C@@H](O)[C@H](O)[C@H]3O)[C@@H]21`, the growth in the assay on T-47D breast was 92%; in the assay on BT-549 breast it was 94.6%; with MDA-MB-435 melanoma, 102%; in the assay with SW-620 colon, 113%; in the assay with MCF7 breast, 94.4%; in the assay with HCT-116 colon it was 98.1%. In addition, the figures for the growth in the assay with HCC-2998 colon and in the assay with KM12 colon were 116% and 95.1%, respectively.
Regarding `CN1CC[C@H](c2c(O)cc(O)c3c(=O)cc(-c4ccccc4Cl)oc23)[C@H](O)C1`, the growth was 0.506% (active) with T-47D breast; -8.28% (active) with BT-549 breast; -73.3% (active) in the assay with MDA-MB-435 melanoma; 0.889% (active) in the assay on SW-620 colon; 4.72% (active) in the assay with MCF7 breast; 4.7% (active) in the assay with HCT-116 colon. In addition, the growth in the assay with HCC-2998 colon was -21.1% (active); in the assay with KM12 colon it was 3.91% (active).
Consider `COCCOc1cnc2ccn([C@H](C)c3nnc4c(F)cc(-c5cnn(C)c5)cn34)c(=O)c2c1`, for which the growth in the assay with T-47D breast was 94.6%; in the assay on BT-549 breast it was 105%; in the assay with MDA-MB-435 melanoma, 60%; with SW-620 colon, 35.5%; in the assay on MCF7 breast it was 103%; in the assay on HCT-116 colon, 99.9%. The growth with KM12 colon is 28.3%.
Turning to `COc1ccc2c(OCc3nnc4ccc(-c5ccccc5)nn34)ccnc2c1`, the growth in the assay on T-47D breast was 71.1% [2.5 µM]; in the assay on BT-549 breast, 102% [2.5 µM]; with MDA-MB-435 melanoma, 103% [2.5 µM]; with SW-620 colon, 109% [2.5 µM]; in the assay on MCF7 breast, 93.4% [2.5 µM]; in the assay on HCT-116 colon, 98.4% [2.5 µM]. Also, in the assay with KM12 colon, the growth was 94.3% [2.5 µM].
On to `O=C1NC(=O)/C(=C/c2ccc3nccc(-c4ccncc4)c3c2)S1`, for which the growth with T-47D breast is -41.7% (active); in the assay on BT-549 breast, -36.7% (active); with MDA-MB-435 melanoma, -11% (active); in the assay on SW-620 colon it was 1.44% (active); in the assay with MCF7 breast, 0.645% (active); with HCT-116 colon, -38.6% (active). Further, in the assay on KM12 colon, the growth was 1.44% (active).
In the case of `CC(C)NC[C@@H](C(=O)N1CCN(c2ncnc3c2[C@H](C)C[C@H]3O)CC1)c1ccc(Cl)cc1`, the growth is -9.42% (active) in the assay with T-47D breast; 25.2% in the assay on BT-549 breast; 68.2% in the assay on MDA-MB-435 melanoma; 71.4% in the assay on SW-620 colon; 30.9% in the assay with MCF7 breast; 61.4% in the assay with HCT-116 colon. Further, the growth with KM12 colon was 18.9%.
With `COc1cc(OC)c(C(=O)/C=C/c2cc3c(cc2OCc2ccccc2)OC(C)(C)CC3)cc1CC=C(C)C`, the growth in the assay with T-47D breast was 42.3%; in the assay on BT-549 breast, 27.2%; in the assay on MDA-MB-435 melanoma, 35.9%; with SW-620 colon it was 25.5%; with MCF7 breast, 28.8%; in the assay on HCT-116 colon it was 28.5%. For the same molecule, the growth with KM12 colon was 42.4%.
On to `Nc1nc(=S)c2ncn(C3OC(COC(=O)c4ccc(Cl)cc4)C(OC(=O)c4ccc(Cl)cc4)C3OC(=O)c3ccc(Cl)cc3)c2[nH]1` (stereo not given), for which the growth in the assay with T-47D breast was 59.6%; in the assay on BT-549 breast it was 113%; with MDA-MB-435 melanoma, 103%; in the assay with SW-620 colon, 100%; with MCF7 breast, 59.8%; in the assay on HCT-116 colon, 76%. Moreover, the growth in the assay with KM12 colon was 83.9%.
